IMPase cell inh – cell-permeable inhibitors of inositol monophosphatase (IMPase); CHO-M1 cells, IP1 accumulation, HTRF TR-FRET ratio; P97697; AID 901; inhibition (IP1 accumulation), % at 46.1 µM; 120,000 tested, under 10 active; active = well fitted curve in the direction sought with a large enough effect in the signal ratio, not every such curve was filed as active; inconclusive = small, poorly fitted or top-dose-only effect, or a change in a side signal; inactive = no such curve, though single readings can be large or run the other way; the % refers to the signal ratio;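 also: cells stimulated with carbachol in lithium chloride buffer; higher means more IMPase inhibition seen as more IP1 and lower FRET ratio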
Target sequence (P97697 whole entry, looked up): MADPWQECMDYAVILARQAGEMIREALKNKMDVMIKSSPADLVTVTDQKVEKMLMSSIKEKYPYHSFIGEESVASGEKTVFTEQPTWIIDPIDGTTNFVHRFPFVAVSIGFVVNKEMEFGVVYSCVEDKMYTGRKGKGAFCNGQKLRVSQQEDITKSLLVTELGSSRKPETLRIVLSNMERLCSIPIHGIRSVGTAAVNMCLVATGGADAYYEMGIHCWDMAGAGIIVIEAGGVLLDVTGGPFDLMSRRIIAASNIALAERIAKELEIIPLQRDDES
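Carbachol-driven Gq signalling in CHO-M1 cells (2000/well) generates IP1. Compounds that block IMPase raise IP1 and so reduce the FRET signal from Eu-anti-IP1 and d2-IP1 after a 10 min room-temperature lysis.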
PNC inhibitor – perinucleolar compartment assembly inhibition; PC3M PTB-GFP, PNC prevalence imaging, 16 h; stronger effect = lower value; AID 2417; activity change (PNC), negative = inhibition, % at 10 µM; hit rate 3.1% among 140,000;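 active = readout at or below -70, meaning at least 70% loss of cells showing the perinucleolar compartment, a nuclear body marking cancer cells; inconclusive = readout between -30 and a set limit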
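Compounds are pinned in duplicate onto adhered PC3M cells stably expressing GFP-tagged PTB and incubated 16 h at 37 C. Cells are then fixed, nuclei stained with Hoechst, and PNC-positive cells counted.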
Lamin A splicing – changes lamin A minigene splicing in HeLa cells; HeLa LMNA splicing GFP/RFP minigene ratio, 48 h; Potency, µM (top dose mostly 46.1 µM), hits mostly inhibitors; hit rate 0.01% among 200,000; AID 1487; active = well fitted inhibition curve with a large enough effect in the signal ratio, with a control signal flat, not every such curve was filed as active; inconclusive = small, poorly fitted or top-dose-only effect, or effect the other way, or a change in a side signal; the % refers to the signal ratio
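S3 HeLa stable clones carrying a lamin A-EGFP splicing minigene plus DsRed2 were seeded at 600 cells/well in Opti-MEM with 2% FBS, pin-dosed and incubated 48 h at 37°C. Acumen cytometry (488 nm) gave the GFP/RFP total-intensity ratio.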
Of the large screens only hits and unclear results are named; the others gave an inactive call. This is one part of a sample in which hits are shown more often than they occur.

CCOCCCNC(=O)c1ccccc1SC	PNC inhibitor inconclusive
COc1ccc(OC)c(NC(=O)N2CCN(Cc3nc4ccc(C)cc4o3)CC2)c1	none (no result: IMPase cell inh, PNC inhibitor)
Cc1ccc(S(=O)(=O)CC(=O)Nc2nc3c(C)cc(C)cc3s2)cc1	none (no result: IMPase cell inh, PNC inhibitor)
Cc1cc2c(cc1S(=O)(=O)CCC(=O)N1CCCCC1C)OCC(=O)N2 (stereo not given)	none (no result: IMPase cell inh, PNC inhibitor)
Cc1ccc(-c2cc(C(=O)N/N=C/c3cccnc3)n[nH]2)o1	PNC inhibitor -106 (no result: IMPase cell inh)
CC(=O)Nc1cccc(OCC(=O)NS(=O)(=O)c2ccc(C)cc2)c1	none
COc1ccc(C2C(C(=O)O)CCC(=O)N2c2ccc(OC)cc2)cc1 (stereo not given)	none
CC1CCN(C(=O)CSc2nnc(Cc3cccn3C)n2CCc2ccccc2)CC1	PNC inhibitor -95
Cc1c(NC(=O)COC(=O)c2cc(-c3ccc(-c4ccccc4)cc3)nc3ccccc23)c(=O)n(-c2ccccc2)n1C	PNC inhibitor -113, Lamin A splicing inconclusive (no result: IMPase cell inh)
CN(C)c1ccc2c(c1)OC(N)=C(C#N)C2c1cccc(F)c1 (stereo not given)	PNC inhibitor -85.0, Lamin A splicing inconclusive
CCOC(=O)COC(=O)c1ccc(Oc2cc(C)nc(SC)n2)cc1	none
CCOc1cc(N2CCOCC2)c(OCC)cc1NC(=O)Cc1cccc(OC)c1	none
CCOc1ccc(NC(=O)Cn2cnc3nc4c(cc3c2=O)CCCC4)cc1	none (no result: IMPase cell inh, PNC inhibitor)
COc1ccc2cc(CN(CC3CCCO3)S(=O)(=O)c3ccc(C(C)=O)cc3)c(=O)[nH]c2c1 (stereo not given)	none
CCC(=NCCc1c(C)[nH]c2ccc(C)cc12)C1=C(O)CC(c2ccccc2)CC1=O (stereo not given)	PNC inhibitor -116.4, Lamin A splicing inconclusive (no result: IMPase cell inh)
COCC(=O)Nc1nc(-c2ccccc2)ns1	none
O=C(CN1CCCCCC1)Nc1ccccc1	none (no result: IMPase cell inh, PNC inhibitor)
CCOC(=O)CCNC(=O)Nc1ccc2nc(C)n(Cc3ccc(Cl)cc3)c(=O)c2c1	Lamin A splicing inconclusive
Cn1cccc1Cc1nnc(SCC(=O)N2CCCC2)n1CCc1ccccc1	none
Cc1onc(-c2ccccc2Cl)c1C(=O)Nc1nnc(-c2cccc([N+](=O)[O-])c2)s1	PNC inhibitor -108, Lamin A splicing inconclusive
Cc1c(C(=O)Nc2ccc3c(c2)CCC3)cccc1[N+](=O)[O-]	PNC inhibitor -114 (no result: IMPase cell inh)
O=C(c1ccc(Br)o1)N1CCN(Cc2ccc3c(c2)OCO3)CC1	PNC inhibitor inconclusive
NC(=O)C(c1ccc(Cl)cc1)c1ccc(Sc2ccc(Cl)cc2)nn1 (stereo not given)	PNC inhibitor -93
Cc1ccc2[nH]c3c(=O)n(CC(=O)N(C)Cc4ccccc4)ncc3c2c1	none (no result: IMPase cell inh, PNC inhibitor)
O=[N+]([O-])c1cc(S(=O)(=O)Nc2ccccc2)ccc1-n1nnc2ccccc21	PNC inhibitor -114.3, Lamin A splicing inconclusive
CC(=O)Nc1c(O)[nH]c2ccccc12	PNC inhibitor -98.0
CCn1cc(C(=O)NCc2ccco2)c2cc(OC)c(OC)cc2c1=O	PNC inhibitor inconclusive
CCOC(=O)c1ccccc1NC(=O)N(Cc1ccco1)C1CCN(C(C)=O)CC1	none (no result: IMPase cell inh, PNC inhibitor)
CC(C)NC(=O)NC(=O)COC(=O)c1ncc(Cl)c(Cl)c1Cl	none (no result: IMPase cell inh, PNC inhibitor)
N#Cc1c2n(c3c(=O)n(CC(=O)c4ccc([N+](=O)[O-])cc4)cnc13)CCCCC2	none (no result: IMPase cell inh)
Cc1cc(C)cc(-n2c(SCC(=O)N3CCCCC3)nc3c([nH]c4ccccc43)c2=O)c1	none (no result: IMPase cell inh, PNC inhibitor)
Cc1ccc(Cn2c(CO)cnc2SCC(=O)Nc2ccc(C)c(Cl)c2)cc1	none (no result: IMPase cell inh, PNC inhibitor)
CCCCN(CCCNC(=O)c1c(C)cc(=O)oc1C)c1ccccc1	PNC inhibitor -97.8
O=C(Nc1ccc(Cl)cc1F)c1ccccc1Br	PNC inhibitor -81.1 (no result: IMPase cell inh)
COc1ccccc1Cc1noc(COc2cccc(C)c2C)n1	PNC inhibitor -135
O=C(O)CSc1cccc[n+]1[O-]	none
COc1ccc(NC2=C(c3ccc(C(F)(F)F)cc3)C(=O)c3ccccc32)cc1	none (no result: PNC inhibitor, Lamin A splicing)
COc1ccccc1NC(=O)CCC(=O)Nc1ccccc1OC	none
CC(=O)Nc1nonc1-c1nc2ccccc2n1CCC#N	none
O=C(O)Cc1c[nH]c2ccc(O)cc12	Lamin A splicing inconclusive (no result: PNC inhibitor)
Cc1cc(Nc2ccccc2)n(-c2cccc(Cl)c2)n1	PNC inhibitor -96, Lamin A splicing inconclusive
COc1cccc(NC(=O)CSC2=Nc3ccccc3C3=NC(CC(=O)NCCc4ccccc4)C(=O)N23)c1 (stereo not given)	none (no result: IMPase cell inh, PNC inhibitor)
CCCCN(CCCC)C1=C(C(=O)c2ccccc2)N(C)S(=O)(=O)c2ccccc21	none (no result: PNC inhibitor, Lamin A splicing)
O=C(NCc1ccc2c(c1)OCO2)c1ccc(CS(=O)(=O)c2ccc(Br)cc2)o1	PNC inhibitor -87.1, Lamin A splicing inconclusive
CN1CCc2c(sc3c2C(=O)NC(c2ccc(C(C)(C)C)cc2)N3)C1 (stereo not given)	none (no result: PNC inhibitor, Lamin A splicing)
C1CSC2(N1)C1CC3CC(C1)CC2C3 (stereo not given)	none
CCCCNC(=S)N/N=C/c1ccc(OCC(=O)Nc2c(C)cc(C)cc2C)c(OC)c1	PNC inhibitor -82 (no result: IMPase cell inh)
COc1ccc(N2CCN(C(=O)CCS(=O)(=O)c3cccc4nsnc34)CC2)cc1	PNC inhibitor -85
Cc1cc([N+](=O)[O-])ccc1NC(=O)/C=C/c1cccs1	PNC inhibitor -112.5
O=C1C2CC=C(Cl)CC2C(=O)N1CN(Cc1ccco1)CN1C(=O)C2CC=C(Cl)CC2C1=O (stereo not given)	PNC inhibitor -96.3
C/C(CCC(C)C)=N\NC(=S)NCc1ccccc1	none (no result: IMPase cell inh, PNC inhibitor)
Cc1cc(C)c(NC(=O)NC2CCCCC2)c(C)c1	PNC inhibitor -113.4 (no result: IMPase cell inh)
COc1ccc(-n2ncc3c(NC4CCCC4)ncnc32)cc1	none (no result: IMPase cell inh, PNC inhibitor)
CCOC(=O)C1=C(C)NC(=O)NC1c1cccs1 (stereo not given)	none (no result: IMPase cell inh, PNC inhibitor)
Cn1c(SCC(=O)c2ccccc2)nnc1-c1ccco1	none
CC1CC1c1ccc(/C=C(\C#N)C(=O)Nc2ccccc2Cl)o1 (stereo not given)	Lamin A splicing inconclusive (no result: IMPase cell inh)
Cc1ccc(CNc2nc3c([nH]2)c(=O)n(C)c(=O)n3C)cc1	none
COC(=O)C1=NN(C(=O)c2ccccc2)C(C)(O)C1 (stereo not given)	PNC inhibitor inconclusive
CC1=C(C(=O)OC(C)(C)C)C(c2cccs2)NC(=O)N1 (stereo not given)	PNC inhibitor -95 (no result: IMPase cell inh)
Cc1ccc(C)n1NC(=O)c1cccs1	PNC inhibitor -116.6
Cc1ccc(NC(=O)CCc2c(C)nc3ncnn3c2C)cc1	none
COc1ccc(C2CC(=O)N(Cc3cccc(C)c3)c3c2c(C)nn3-c2nc(C)cc(C)n2)c(OC)c1 (stereo not given)	none (no result: IMPase cell inh, PNC inhibitor)
CC(C)C(=O)Nc1cccc(-c2cnc3ccccc3n2)c1	PNC inhibitor -96
CC(=O)N1CCCc2cc(S(=O)(=O)NCc3ccccc3Cl)ccc21	none (no result: IMPase cell inh, PNC inhibitor)
c1ccc(-c2nc3ccccc3nc2-c2ccccn2)nc1	PNC inhibitor -86
O=C(CN1CCN(C/C=C/c2ccccc2)CC1)Nc1cc([N+](=O)[O-])ccc1Cl	PNC inhibitor -124, Lamin A splicing inconclusive (no result: IMPase cell inh)
CC(C)(C)c1nnc(SCC(=O)c2ccccc2)n(N)c1=O	PNC inhibitor -113.8, Lamin A splicing inconclusive (no result: IMPase cell inh)
COc1ccc(C(=O)NCCn2ccc3ccccc32)cc1	PNC inhibitor inconclusive
CC(=O)Nc1nonc1-c1nc2ccccc2n1CC1CC1	PNC inhibitor -94.0
O=[N+]([O-])c1cc(C(F)(F)F)ccc1-n1nnc2ccccc21	none
CN(C)NC(=S)Nc1ccc2nc(-c3ccccn3)c(-c3ccccn3)nc2c1	none
Cc1nn(-c2ccccc2)c(C)c1NC(=O)COc1ccc(F)cc1Cl	PNC inhibitor -102, Lamin A splicing inconclusive (no result: IMPase cell inh)
CCOC(=O)c1[nH]c(C)c(CCC(=O)N2CCN(c3cccc(OC)c3)CC2)c1C	none (no result: IMPase cell inh, PNC inhibitor)
